Screening data from PubChem BioAssay.
Rows were chosen to be rich in hits. Some 3.7% of all compounds tested hit in one or more screens of this group.
TGFb SMAD3 inh = inhibitors of TGF-b signaling; HepG2 CAGA-GFP TGF-b/SMAD3 reporter, GFP fluorescence, 18 h; TGF-beta stimulated, 500 pg/mL final; Potency, µM (series often up to 46.1 µM), inactives show at the highest dose activity, negative = inhibition, actives largely listed as inhibitors; actives 1.2% (n = 410,000); AID 588855; further: on the % scale 0 is the no-effect control and ±100 the full control effect; nearly all actives have a fitted effect of over 65% in size
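TGF-beta reporter screen: HEPG2 CAGA-GFP, 1% FBS, 500 pg/mL TGF-beta final, 18 h; per-cell GFP summed per well; curves fitted and categorized by class.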
GLP1R inv ag = inverse agonists of human GLP-1 receptor; P43220; HEK293 GLP-1R CRE-luciferase, luminescence, 24 h; GLP-1R form is constitutively active; Potency, µM (highest dose often 38.3 µM), for inactives: at the highest dose activity change, negative = inhibition, hits mostly inhibitors; actives 1.6% (n = 410,000); further: on the % scale 0 is the no-effect control and ±100 the full control effect; nearly all actives have a fitted effect of over 55% in size
Target sequence (P43220 whole entry, looked up): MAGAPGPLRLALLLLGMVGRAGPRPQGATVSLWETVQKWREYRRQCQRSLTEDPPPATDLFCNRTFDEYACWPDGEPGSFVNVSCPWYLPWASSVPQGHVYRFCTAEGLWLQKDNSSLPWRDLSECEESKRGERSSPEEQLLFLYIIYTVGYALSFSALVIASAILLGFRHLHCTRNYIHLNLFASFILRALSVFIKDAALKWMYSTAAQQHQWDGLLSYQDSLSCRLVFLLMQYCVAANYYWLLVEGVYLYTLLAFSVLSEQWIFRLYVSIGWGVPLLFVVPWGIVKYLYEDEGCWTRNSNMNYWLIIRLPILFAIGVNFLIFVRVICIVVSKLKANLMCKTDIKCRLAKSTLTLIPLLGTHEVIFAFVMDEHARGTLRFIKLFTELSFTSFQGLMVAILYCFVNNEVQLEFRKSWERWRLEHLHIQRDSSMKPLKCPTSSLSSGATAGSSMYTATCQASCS
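Luminescence readout: a drop in cAMP-driven luciferase signal flags inverse agonism at a constitutively active GLP-1R stably expressed in HEK293. Compound exposure lasted 24 hr at 37 deg C, 5% CO2.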
HepG2 tox = kills HepG2 cells in TGF-b inhibitor counter-screen; actives 0.76% (n = 410,000); Potency, µM (highest dose often 46.1 µM), inactives show at the highest dose activity change, negative = cytotoxicity, actives largely listed as cytotoxic; AID 588856; HepG2 CAGA-GFP viability, ATP luminescence, 18 h
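HepG2 CAGA-GFP cells (1000/well, DMEM with 1% FBS) received compound, then TGF-beta at 500 pg/mL final, and were incubated 18 hours at 37 degrees C. Viability was read by CellTiter-Glo luminescence. Media-only wells were set as complete cell-killing and DMSO as no toxicity.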
ATXN2 expr inh = ATXN2 expression inhibition | HEK-293 ATXN2-luciferase reporter, luminescence, 24 h | Potency, µM (top dose mostly 57 µM), inactives show at the highest dose activity change, negative = inhibition, most hits filed as inhibitors | actives 0.72% (n = 360,000); further: on the % scale 0 is the no-effect control and ±100 the full control effect; nearly all actives have a fitted effect of over 55% in size
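qHTS (up to 57 uM final) was run with 24 h compound exposure of reporter cells at 37 °C. Each well was multiplexed: SteadyGlo luminescence measured ATXN2-luciferase expression after a fluorogenic Gly-Phe-AFC viability readout (25 uM final).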
GLP1R ag = agonists of human GLP-1 receptor | P43220 | HEK293 GLP-1R CRE-luciferase, luminescence, 4-6 h; cells express a hypersensitive GLP-1R form | Potency, µM (top dose mostly 45.6 µM), for the others: at the highest dose activation, hits mostly activators | actives 0.007% (n = 380,000) | AID 624172; further: % of control where 0% means no effect
ATXN viability = cell viability loss in ATXN counter-screen | AID 651635 | actives 0.49% (n = 400,000) | Potency, µM (doses to about 56.7 µM), usual class: cytotoxic | S2 cells (HEK-293 line with an ATXN2-luciferase reporter) viability, CellTiter-Fluor protease fluorescence, 24 h; further: nearly all actives have a fitted effect of over 40% in size
* = called active by the depositor. The call rests on the fitted dose curve; in most records, active means well fitted curve in the direction sought with a large enough effect; inconclusive means small, poorly fitted or top-dose-only effect, or another doubt; inactive means no such curve, though single readings can be large; an effect the other way counts as inactive or inconclusive. Potency means the concentration at half of the fitted maximal effect.

CCOc1ccc(N=C(C)Nc2ccc(OCC)cc2)cc1 was read as GLP1R ag -4% and ATXN viability inactive.
O=C1C2C(c3ccccc3)CC=CC2C(c2cccc([N+](=O)[O-])c2)N1Cc1ccccc1 (stereo not drawn) was read as TGFb SMAD3 inh -28% and HepG2 tox -26%.
`Cc1ccc2c(c1)N(C(=O)N1CCC(C(=O)Nc3cccc(F)c3)CC1)CCO2` gave TGFb SMAD3 inh inconclusive, GLP1R inv ag -25% and HepG2 tox -24%.
For Cc1ccc(C)c(CN2CCC(CNC(=O)Nc3ccc(Cl)cc3)CC2)c1 the results were TGFb SMAD3 inh 0%, GLP1R inv ag inconclusive, HepG2 tox 2%, ATXN2 expr inh 12%, GLP1R ag 6% and ATXN viability inactive.
FC(F)(F)c1cc(CCN2CCNC[C@H]2Cc2cccc3ccccc23)cc(C(F)(F)F)c1 was read as TGFb SMAD3 inh inconclusive, GLP1R inv ag inconclusive, HepG2 tox -104%, ATXN2 expr inh inconclusive, GLP1R ag -2% and ATXN viability 40µM*.
`CC[n+]1c(/C=C2\C=C(C)CC(C)(C)C2)sc2ccccc21` gave TGFb SMAD3 inh 10µM*, GLP1R inv ag inconclusive, HepG2 tox -30%, ATXN2 expr inh inconclusive, GLP1R ag 0% and ATXN viability inconclusive.
For Cc1ccc(NC(=O)C2CCCN(c3ncnc4c3nc3n4CCCCC3)C2)cc1F (stereo not drawn) the results were TGFb SMAD3 inh -22%, GLP1R inv ag 3.5µM*, HepG2 tox -13%, ATXN2 expr inh inconclusive and ATXN viability inconclusive.
`CN(C)c1cccc(C(=O)NCC2Cc3cccc(-c4cncnc4)c3O2)c1` (stereo not drawn) gave ATXN viability inactive.
`COc1cccc(N2CCN(C(=O)c3ccc(NC(=O)c4nsc5ccccc45)cc3)CC2)c1` gave TGFb SMAD3 inh 13%, GLP1R inv ag 8.9µM*, HepG2 tox -2%, ATXN2 expr inh -14% and ATXN viability inconclusive.
Screening O=C(O)c1ccc(/C=C/c2ccc3cccc(O)c3n2)cc1 returned TGFb SMAD3 inh 0%, GLP1R inv ag 73%, HepG2 tox -4%, ATXN2 expr inh 62%, GLP1R ag 7% and ATXN viability inactive.
`Cn1nnnc1SCCCNCc1cccc(OCc2ccccc2F)c1` gave TGFb SMAD3 inh 33%, GLP1R inv ag -37%, HepG2 tox -31%, ATXN2 expr inh 12% and ATXN viability inactive.
CCN(CC)c1ccc(NS(=O)(=O)c2ccc(-c3cnc(C4CC4)o3)cc2)c(C)c1 was read as TGFb SMAD3 inh inconclusive, GLP1R inv ag inconclusive, HepG2 tox -22%, ATXN2 expr inh inconclusive and ATXN viability inconclusive.
Screening CC1CCCCN1CCNC(=O)c1ccc2c(=O)n(CCc3ccccc3)c(=O)[nH]c2c1 (stereo not drawn) returned TGFb SMAD3 inh -19%, GLP1R inv ag inconclusive, HepG2 tox -16%, ATXN2 expr inh 23%, GLP1R ag 5% and ATXN viability inactive.
For COc1ccc(CC(=O)Nc2sc3c(c2C(=O)Nc2cccc(Cl)c2)CCCCC3)cc1 the results were TGFb SMAD3 inh inconclusive, GLP1R inv ag inconclusive, HepG2 tox 18µM* and ATXN2 expr inh inconclusive.
`Cc1ccc(CN2C(=O)CSC2c2ccc(F)cc2)cc1` (stereo not drawn) gave TGFb SMAD3 inh -4%, GLP1R inv ag inconclusive, HepG2 tox -27%, GLP1R ag 17% and ATXN viability inactive.
CCn1c(=O)n(-c2ccc(C)c(F)c2)c(=O)c2sc3ccccc3c21 was read as TGFb SMAD3 inh 1%, GLP1R inv ag 9%, HepG2 tox 6%, ATXN2 expr inh -7%, GLP1R ag 1% and ATXN viability inactive.
`CCc1cccc2c1NC(=O)C21N2CCCC2C(C(=O)c2ccc3ccccc3c2)C12C(=O)Nc1ccccc12` (stereo not drawn) gave TGFb SMAD3 inh inconclusive, GLP1R inv ag inconclusive, HepG2 tox -25%, ATXN2 expr inh 7%, GLP1R ag 2% and ATXN viability inconclusive.
Screening Cc1ccc(-c2nc(CS(=O)CC(=O)N3CCN(c4cccc(Cl)c4)CC3)c(C)o2)cc1 (stereo not drawn) returned TGFb SMAD3 inh inconclusive, GLP1R inv ag -10% and HepG2 tox -13%.
For C[C@H]1CCC/C=C/[C@@H]2C[C@H](O)C[C@H]2[C@H](O)[C@H](S(=O)c2ccc(O)cc2)CC(=O)O1 (stereo partly drawn) the results were TGFb SMAD3 inh 0.13µM*, GLP1R inv ag -68%, HepG2 tox -46%, ATXN2 expr inh inconclusive, GLP1R ag -11% and ATXN viability inconclusive.
`O=C(c1ccc(CS(=O)(=O)c2c(Cl)cccc2Cl)o1)N1CCN(c2ccccc2)CC1` gave TGFb SMAD3 inh -25%, GLP1R inv ag 0%, HepG2 tox -30%, ATXN2 expr inh inconclusive and ATXN viability inactive.
Screening COc1ccccc1C(=O)NC1(C(F)(F)F)C(=O)Nc2c1c(=O)[nH]c(=O)n2-c1ccc(F)cc1 (stereo not drawn) returned TGFb SMAD3 inh 21%, GLP1R inv ag -5%, HepG2 tox -2%, ATXN2 expr inh -5%, GLP1R ag -4% and ATXN viability inactive.
`CN1/C(=C\C=[N+](C)c2ccccc2)C(C)(C)c2ccccc21` gave TGFb SMAD3 inh -27%, GLP1R inv ag 0%, HepG2 tox -35%, ATXN2 expr inh 7.1µM*, GLP1R ag -3% and ATXN viability 11µM*.
For COc1ccc(-c2ccc(C)cc2)cc1C1C2C=CCCC2(C)C(=O)N1Cc1ccccc1 (stereo not drawn) the results were TGFb SMAD3 inh -1% and HepG2 tox 1%.
Clc1ccccc1NN=Cc1ccccn1 was read as TGFb SMAD3 inh 3%, GLP1R inv ag 4µM*, HepG2 tox -34%, GLP1R ag 5% and ATXN viability inactive.
Screening COc1ccc(S(=O)(=O)NCc2cccnc2)cc1Br returned TGFb SMAD3 inh -20%, GLP1R inv ag -6%, HepG2 tox 7.1µM*, GLP1R ag -1% and ATXN viability inconclusive.
Screening O=C(CN1CCOCC1)Nc1nc(-c2ccccc2)cs1 returned TGFb SMAD3 inh 0%, GLP1R inv ag 5%, HepG2 tox 1%, ATXN2 expr inh 11%, GLP1R ag 9% and ATXN viability inactive.
Cc1cc(C)nc(SCC(=O)Nc2ccnc3ccccc23)n1 was read as TGFb SMAD3 inh -17%, GLP1R inv ag -15%, HepG2 tox -11%, ATXN2 expr inh 0%, GLP1R ag 5% and ATXN viability inactive.
`CCCCCc1cc(=O)oc2c(C(CCN(CC)CC)c3cc(OC)c(OC)c(OC)c3)c(OC)cc(OC)c12` (stereo not drawn) gave TGFb SMAD3 inh inconclusive, GLP1R inv ag inconclusive, HepG2 tox 18µM*, ATXN2 expr inh inconclusive, GLP1R ag 0% and ATXN viability 32µM*.
Screening CN1CCN(C(c2ccc(C(F)(F)F)cc2)c2ccc3cccnc3c2O)CC1 (stereo not drawn) returned TGFb SMAD3 inh inconclusive, GLP1R inv ag inconclusive, HepG2 tox -26%, ATXN2 expr inh 7.9µM*, GLP1R ag -5% and ATXN viability inconclusive.
